Measured values from PubChem BioAssay.
The source made the active and inactive calls.

These compounds were tested against Dihydroorotate dehydrogenase (quinone), mitochondrial (Plasmodium falciparum (isolate 3D7)) (UniProt Q08210) (assay: PfDHODH enzyme inhibitors, primary screen, biochemical, C-terminal His tag, absorbance 600 nm (AID 1175;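 further: recombinant parasite enzyme with a five histidine tag at its C terminus; test concentration not given here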)). Settings: DCIP absorbance 600 nm, higher = more signal, called active from +8 up or from −8 down.
Chain of Dihydroorotate dehydrogenase (quinone), mitochondrial (Plasmodium falciparum (isolate 3D7)) (Q08210 whole entry, looked up): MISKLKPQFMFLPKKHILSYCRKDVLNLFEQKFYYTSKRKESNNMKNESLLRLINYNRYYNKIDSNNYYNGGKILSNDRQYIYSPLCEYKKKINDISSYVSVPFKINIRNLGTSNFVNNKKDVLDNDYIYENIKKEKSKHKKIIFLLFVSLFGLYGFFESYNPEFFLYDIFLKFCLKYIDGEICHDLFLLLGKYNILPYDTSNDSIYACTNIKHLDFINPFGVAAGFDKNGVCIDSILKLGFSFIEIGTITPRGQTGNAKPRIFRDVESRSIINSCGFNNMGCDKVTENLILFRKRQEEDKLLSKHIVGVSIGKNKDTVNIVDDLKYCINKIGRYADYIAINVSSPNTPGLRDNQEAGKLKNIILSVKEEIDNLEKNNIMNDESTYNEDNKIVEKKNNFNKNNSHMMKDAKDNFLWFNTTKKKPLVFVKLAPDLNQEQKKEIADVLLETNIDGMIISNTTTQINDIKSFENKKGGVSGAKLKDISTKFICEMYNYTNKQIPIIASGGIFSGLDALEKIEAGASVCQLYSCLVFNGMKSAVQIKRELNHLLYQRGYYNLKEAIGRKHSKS

Composite z-score, inactive:
COCC(=C=CC[C@@H](O)c1cccc(OCCO)c1)C[C@@H](O)c1ccccn1 -1.61
C[C@@]1([C@@H](NC(=O)c2ccc(-c3ccccc3)cc2)c2ccc(Cl)cc2)C[C@H]1C1CCCCC1 -0.0475
CCc1cccc(NC(=O)O[C@H]2[C@H](OC(=O)Nc3ccccc3-c3ccccc3)[C@@H](OC(=O)Nc3ccccc3-c3ccccc3)[C@@H](OC)O[C@@H]2CO)c1 0.153
C=C[C@H](CO[Si](CC)(CC)CC)N(Cc1ccc(OC(C)=O)c(OC)c1)S(=O)(=O)c1ccc(Br)cc1 -1.38
C[C@H]1NC(=O)[C@@]23C(=O)N[C@@H](Cc4ccccc4)C2[C@H](C)[C@@]2(C)O[C@H]2C3/C=C/C/C=C\CNC(=O)[C@@H]2CCCN2C1=O (stereo not given in full) -1.43
CCS[C@H]1[C@@H](C(=O)O)[C@H](c2ccc(C)cc2)N(S(=O)(=O)c2ccc(C)cc2)[C@@H]1CC -1.03
COCCOC(=O)N1C(=O)[C@@]2(c3ccccc31)[C@H](C(=O)N1CCc3cc(OC)c(OC)cc3C1)[C@H]1C(=O)O[C@H](c3ccccc3)[C@H](c3ccccc3)N1[C@@H]2c1ccc(OCCO)cc1 -0.76
[N-]=[N+]=Nc1ccccc1[C@H]1OC(c2ccc(OCCCO)cc2)=N[C@@]1(CCS(=O)(=O)c1ccccc1)C(=O)NCC(O)CO (stereo not given in full) 1.01
[N-]=[N+]=NCc1ccccc1[C@@H]1OC(c2ccc(OCCCO)cc2)=N[C@]1(Cc1ccccc1)C(N)=O -0.717
C=C(CCCC)C(=O)CC[C@@H](OC(=O)c1ccccc1-c1ccccc1C(=O)O)c1ccc(OCCO)cc1 -1.25
O=C(CS)NCCCCCCNC(=O)[C@@H]1C[C@@H]2C(=O)N[C@@H](Cc3ccccc3)C(=O)N2[C@@H]1c1cccc(OCCO)c1 -0.0547
CC(C)C(O)C1C=CC2C(=O)N(c3ccccc3)C(=O)C2N1Nc1ccc([N+](=O)[O-])cc1 (stereo not given) -0.0755
CC(C)N1C(=O)[C@@]2(Cc3ccccc31)c1ccccc1C(=O)N(Cc1ccccc1Cl)[C@H]2c1ccc(CO)cc1 -4.26
C=CCC(OC(C)=O)[C@@H]1[C@@H](N(Cc2cc3ccccc3o2)C(=O)c2cccc3ccccc23)c2cc(OCCCO)ccc2N1C(=O)c1ccc(-c2ccccc2)cc1 (stereo not given in full) -0.0369
C=CCC(OC(C)=O)[C@@H]1[C@@H](N(Cc2ccc(-c3ccccc3)cc2)C(=O)Cc2ccc(OC)cc2)c2cc(OCCCO)ccc2N1C(=O)Cc1ccc2ccccc2c1 (stereo not given in full) 0.0513
Cc1ccc(S[C@]2(C(=O)O)CC(=O)N(C(C)C)[C@@H]2c2ccc(CO)cc2I)cc1 -1.12
O=C1O[C@@H](c2ccccc2)[C@@H](c2ccccc2)N2[C@@H](c3ccccc3OCCO)[C@]3(C(=O)Nc4ccc(C#CC5=CCCCC5)cc43)[C@@H](C(=O)N3CCCCCCC3)[C@H]12 -0.35
O=C1OCCC/C=C\[C@H]2OC34C=CCN(Cc5ccccc5)C(=O)[C@H]3N(CCCO)C(=O)[C@@H]4C12 (stereo not given in full) 0.905
COC(=O)[C@@]1(Cc2ccc(OC)cc2)[C@H]2c3cc(C(=O)N(C)C)n(Cc4ccc(S(C)(=O)=O)cc4)c3C[C@H]2CN1C(=O)c1ccccc1 -1.4
CC(C)C[C@@H]1NC(=O)[C@H](C(C)C)NC(=O)[C@@]23C(=O)N[C@@H](Cc4ccccc4)C2[C@H](C)[C@@]2(C)O[C@H]2C3/C=C/CC/C=C/CNC1=O (stereo not given in full) -0.313
COCCOC(=O)N1C(=O)[C@@]2(c3ccccc31)[C@H](c1ccc(O)cc1)N1[C@H](c3ccccc3)[C@H](c3ccccc3)OC(=O)[C@H]1[C@@H]2C(=O)Nc1nc2ccccc2s1 0.553
CC(C)OC(=O)C=C1C[C@@H](c2ccccn2)O[C@@H](c2ccccn2)O1 0.409
COC(=O)[C@@]1(Cc2ccc(F)cc2)[C@H]2c3cc(C(=O)N(C)C)n(Cc4ccc(Cl)c(C(F)(F)F)c4)c3C[C@H]2CN1C(=O)c1ccccc1 0.117
CC(C)(C)OC(=O)CC[C@]1(C(=O)N2CCOCC2)N=C(c2ccc(OCCCO)cc2)O[C@H]1c1ccccc1N=[N+]=[N-] -0.793
C=C(C(=O)CC[C@@H](OC(=O)c1cccnc1)c1ccccc1OCCO)C(C)C -0.0125
